Reference: PubChem BioAssay (NCI)
About 83,000 compounds went through this panel and 20% of them were active in at least one assay; those are over-represented in the sample as a whole.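 A percent growth of 40 corresponds to 60% growth inhibition; 0 means no net growth; -100 means all cells died. Active threshold: below 10.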 A number with no mark means an inactive call. The source made the active and inactive calls.

system: OVCAR-3 ovarian; assay: NCI-60 one-dose screen, 48 h (100 = growth as untreated, 0 = no growth, -100 = all killed); conditions: 10 µM unless noted
Description: Growth inhibition of the OVCAR-3 human tumor cell line is measured as a screen for anti-cancer activity. Cells are grown in 96 well plates and exposed to the test compound for 48 hours. Compounds are tested at a single concentration, which is 10^-5 M for most compounds. The reported endpoint is percent growth (GI% or GIPRCNT), where numbers from 0 - 100% represent growth inhibition, and numbers from -100% - 0 represent cell death. For example, a value of 40 represents 60% growth inhibition. A value of 0 means no net growth occurred over the course of the experiment. A value of -40 indicates 40% of cells at the beginning of the experiment died by the end of the experiment. A value of -100 means all cells are dead at the end of the experiment.
NCI-60 Human Tumor Cell Lines Screen was performed using the standard one-dose NCI protocol, which is described in more detail at https://dtp.cancer.gov/discovery_development/nci-60/default.htm.
Compounds with GIPRCNT values below 10 were considered active. Activity score was based on GIPRCNT using the following formula: […]
Score is 0 for GIPRCNT values of 100 or above, 50 for GIPRCNT values of 0, and 100 for GIPRCNT values of -100.

Structure (SMILES) | growth
Cc1ccccc1Nc1cc(O)c2c(=O)cc(-c3ccccc3)oc2c1 | -4.27% (active)
C=C1C(=O)O[C@H]2[C@H]1CC/C(Cn1cc(CCC)nn1)=C\CC[C@@]1(C)O[C@@H]21 | 1.06% (active)
Cc1cc2c(cc1C)N(C(=O)CCl)CC(=O)N2 | 6.17% (active)
Fc1ccc(Cn2cc(CSc3nc4ccccc4o3)nn2)cc1 | 98.5%
O=C(CSc1nnc(-c2cc(-c3ccccc3)nc3ccccc23)n1-c1ccccc1)Nc1ccc(C(=O)/C=C/c2ccc(Cl)cc2)cc1 | 97.2%
O=C1/C(=C/c2ccc(F)cc2)CN(C(=O)C(Cl)Cl)C/C1=C\c1ccc(F)cc1 | -95.1% (active)
CN1CCN(C(=O)C(C)(C)c2ccc(C(=O)Nc3cn4cc(-c5ccncc5)ccc4n3)cc2)CC1 | -37.4% (active)
Cc1ccc(/C=C/C(=O)c2cccc(OCCCOc3cccc(C(=O)/C=C/c4ccc(C)cc4)c3)c2)cc1 | 82.4%
Nc1ncnc2c1N=C(c1ccc3c(c1)OCO3)CC(c1cccc(Nc3ccnc4cc(C(F)(F)F)ccc34)c1)N2 (stereo not given) | 95.1%
CCOc1c(OC)cc2c(c1O)C(=O)N[C@@H]1[C@@H](O)[C@@H](O)[C@H](O)C[C@@H]21 | 102%
NS(=O)(=O)c1ccc(-c2cc(-c3nnc(SCC(=O)Nc4ccc(C(=O)/C=C/c5ccc(Cl)cc5)cc4)n3-c3ccccc3)c3ccccc3n2)cc1 | 101%
N#CC1CCc2c(c(-c3ccc4nc(N)sc4c3)nc3ccc4[nH]ncc4c23)C1 (stereo not given) | 69.7%
CCOc1ccc(-n2nc(C(=O)NCc3ccccc3OC)nc2-c2cc(OC)c(OC)c(OC)c2)cc1 | 49.4%
COc1ccc2c(c1)c(-c1nc(-c3c[nH]c4ncccc34)cs1)cn2CCO | 78.7%
CN1CCN(CCOc2ccc(-c3cnc4c(-c5cccc(F)c5F)cnn4c3)cc2)CC1 | -52.6% (active)
CN(C)CCCC1(c2ccc(F)cc2)OCc2cc(-c3cc4ccccc4s3)ccc21 (stereo not given) | -29.1% (active)
COc1ccccc1C(=O)Nc1cccc(NC(=O)c2ccoc2C)c1 | 15%
C=C1C(=O)O[C@H]2[C@H]1CC/C(COC(=O)/C=C\C(=O)NCc1ccc(Cn3c(=O)sn(CCCCC)c3=O)cc1)=C\CC[C@@]1(C)O[C@@H]21 | 36%
CCOC(=O)c1c(C)nc2ccccc2c1/C=C/c1ccccc1 | 79.6%
O=C1/C(=C\c2cccc3nccnc23)SC(=S)N1CCc1ccc(O)cc1 | 101%

Structure (SMILES) | growth
COc1ccc(/C=C2\COc3ccc(O)cc3C2=O)cc1 | 114%
CCN1C(=O)N(CC)C2C1NN=c1s/c(=C\c3cnc(C)n3C)c(=O)n12 (stereo not given) | -17.6% (active)
Cc1ccc2c(-c3nnc(N)s3)cc(=O)oc2c1C | 110%
CC(=O)OC(c1ccccc1)C1CCOC1=O (stereo not given) | 102%
CCN(CC)c1ccc(/C=N/NC(=O)Cc2ccc(Nc3ccnc(C(F)(F)F)c3)cc2)c(O)c1 | 32.4%
COc1cc(/C=N/Nc2ccc(Br)cc2)cc(OC)c1OC | 63.3%
O=C1NC(=O)/C(=C/c2c(-c3ccccc3)nc3sc(COc4ccccc4)nn23)S1 | 110%
COc1ccc(-c2nc3c(N)c(CO)cnc3s2)cc1 | 89.4%
COc1cc(/C=C/C(=O)/C=C(O)/C=C/c2ccc(OC(=O)C34CC5CC(CC(C5)C3)C4)c(OC)c2)ccc1OC(=O)C12CC3CC(CC(C3)C1)C2 | 109%
Cc1c2cccnc2c(C)c2c1c1cc(CO)ccc1n2C | 25.2%
C=C(C)[C@@H]1CC[C@]2(COC(C)=O)CC[C@]3(C)[C@H](CC[C@@H]4[C@@]5(C)CCCN(C(C)=O)C(C)(C)[C@@H]5CC[C@]43C)[C@@H]12 | 88.3%
C=CC(=O)Nc1ccc(Nc2nccc(-c3ccc(N4CCCC4)c(C#N)c3)n2)cc1 | 14.1%
O=C(Nc1ncccc1OCc1ccccc1)NC1CCCCCC1 | 89.1%
CCNc1nc(O)c(/C=C2\C=Nc3ncccc32)s1 | -2.07% (active)
CCN(CC)CCN1C(=O)c2c(c(C)c3c(oc4ccc(OC)cc43)c2C)C1=O | 115%
COc1ccc(Cn2cc(C(=O)N=Nc3c(O)[nH]c4c(C)cccc34)nn2)cc1 | 46.7%
CC1=C2[C@@H](CC1)[C@]1(C)O[C@@](C3CCCCC3)(C[C@H]1OC(=O)CO)[C@H]2OC(=O)/C=C/c1ccccc1 | 85%
COc1cccc(Nc2ncnc3cc(NC(=O)CCl)ccc23)c1 | -82.9% (active)
C#CC#CC#CC#CC#CC#CC#CC#CC[C@@H]1OC[C@@H](COC(=O)O[C@@H](C(=O)O[C@H]2C[C@@]3(O)[C@@H](OC(=O)c4ccccc4)[C@@H]4[C@]5(OC(C)=O)CO[C@@H]5C[C@H](O)[C@@]4(C)C(=O)[C@H](OC(C)=O)C(=C2C)C3(C)C)[C@@H](NC(=O)c2ccccc2)c2ccccc2)O1 | 100%
Cc1cccc(Oc2ccc(Nc3ncnc4ccc(NC(=O)CN5CCN(C)CC5)cc34)cc2Cl)c1 | 10.1%
